Consider six molecules from PubChem BioAssay (NCI).

Test systems include HCT-15 colon; HT29 colon; SNB-75 CNS; SNB-19 CNS; U251 CNS; PC-3 prostate; SK-MEL-5 melanoma; UACC-62 melanoma; LOX IMVI melanoma; SK-MEL-28 melanoma; SK-MEL-2 melanoma; EKVX NSCLC; SN12C renal; UO-31 renal; TK-10 renal; ACHN renal; CAKI-1 renal; A498 renal; CCRF-CEM leukemia; MOLT-4 leukemia.
What all share (assay): NCI-60 one-dose screen, 48 h (100 = growth as untreated, 0 = no growth, -100 = all killed)
What all share (settings): 10 µM unless noted

Several values for one entry are separate records, joined by “and”; a condition that tells them apart may be missing. Equal values may be shown once. This is part of a sample that, as a whole, favours compounds with a hit. Of some 83,000 tested, about 20% had one in any assay.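 The endpoint reported here, percent growth, reads 100 for growth as untreated, 0 for no net growth and -100 for all cells dead.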 A number with no mark means an inactive call. Activity calls are given as the source filed them. How the source made its calls: active means growth percent below 10; inactive means the rest.

With `O=C(O)c1c2c(nc3ccccc13)Cc1ccccc1-2`, the growth in the assay on HCT-15 colon was 103%; in the assay on HT29 colon, 109% and 101%; with SNB-75 CNS it was 99.6% and 101%; in the assay with SNB-19 CNS, 108% and 101%; in the assay with U251 CNS, 101% and 103%; in the assay on PC-3 prostate it was 99.2% and 86%. The growth in the assay on SK-MEL-5 melanoma was 110% and 102%; with UACC-62 melanoma, 105% and 92.9%; in the assay on LOX IMVI melanoma, 99.9% and 90.1%; in the assay on SK-MEL-28 melanoma, 109% and 98.4%; with SK-MEL-2 melanoma it was 109% and 122%; with EKVX NSCLC, 104% and 72.5%. The growth with SN12C renal is 108% and 87%; in the assay with UO-31 renal, 73.6% and 63.6%; in the assay on TK-10 renal, 114% and 101%; in the assay with ACHN renal, 103% and 101%; in the assay on CAKI-1 renal it was 98% and 86.2%; with A498 renal, 78.5% and 95.6%. Besides, the growth with CCRF-CEM leukemia is 91.1% and 77.3%; with MOLT-4 leukemia, 96.2% and 114%.

For `COC(=O)c1ccccc1Cl`, the growth is 100% with HCT-15 colon; 111% in the assay on HT29 colon; 96.6% in the assay with SNB-75 CNS; 108% with SNB-19 CNS; 97.4% in the assay on U251 CNS; 96.9% in the assay on PC-3 prostate. Besides, the growth was 103% in the assay with SK-MEL-5 melanoma; 104% with UACC-62 melanoma; 98.6% in the assay with LOX IMVI melanoma; 115% with SK-MEL-28 melanoma; 108% in the assay on SK-MEL-2 melanoma; 99.9% in the assay on EKVX NSCLC. Further, the growth in the assay with SN12C renal is 105%; with UO-31 renal, 93.8%; in the assay with TK-10 renal, 97.1%; in the assay on ACHN renal it was 106%; with CAKI-1 renal, 99.6%; with A498 renal it was 88.8%. Besides, the growth with CCRF-CEM leukemia was 100%; in the assay with MOLT-4 leukemia, 105%.

Consider `COc1ccc(CCO)cc1`, for which the growth with HCT-15 colon is 102%; in the assay on HT29 colon, 94.3%; in the assay with SNB-75 CNS, 101%; in the assay with SNB-19 CNS, 100%; in the assay on U251 CNS, 95.5%; in the assay with PC-3 prostate it was 91.9%. For the same molecule, the growth in the assay with SK-MEL-5 melanoma is 100%; in the assay on UACC-62 melanoma it was 98.5%; with LOX IMVI melanoma, 99.5%; in the assay on SK-MEL-28 melanoma, 111%; in the assay with SK-MEL-2 melanoma it was 91.7%; with EKVX NSCLC, 107%. Further, the growth in the assay on SN12C renal is 100%; in the assay on UO-31 renal, 96.9%; with TK-10 renal, 96.3%; in the assay on ACHN renal it was 103%; in the assay on CAKI-1 renal it was 102%; in the assay on A498 renal, 97.2%. For the same molecule, the growth in the assay with CCRF-CEM leukemia was 101%; in the assay with MOLT-4 leukemia, 60.7%.

Take `O=C1c2ccccc2CN1c1ccccc1`: the growth in the assay on HCT-15 colon was 107%; with HT29 colon, 82.4%; in the assay on SNB-75 CNS, 102%; in the assay with SNB-19 CNS, 88.9%; in the assay with U251 CNS it was 101%; in the assay with PC-3 prostate, 116%. Moreover, the growth in the assay with SK-MEL-5 melanoma was 96.5%; in the assay on UACC-62 melanoma, 85.9%; with LOX IMVI melanoma, 113%; with SK-MEL-28 melanoma it was 120%; in the assay on SK-MEL-2 melanoma it was 70.6%; in the assay with EKVX NSCLC, 113%. Further, the growth in the assay with SN12C renal is 90.5%; in the assay on UO-31 renal, 121%; in the assay on TK-10 renal it was 94.3%; in the assay on ACHN renal, 99%; in the assay with CAKI-1 renal it was 102%; in the assay on A498 renal, 101%. Moreover, the values for the growth in the assay with CCRF-CEM leukemia and in the assay with MOLT-4 leukemia were 106% and 85.2%, respectively.

In the case of `CCNC1=CC(=O)c2ncccc2C1=O`, the growth was 10.8% with HCT-15 colon; 8.49% (active) with HT29 colon; -91% (active) in the assay with SNB-75 CNS; 19.6% in the assay with SNB-19 CNS; 30.7% in the assay on U251 CNS; 44.7% with PC-3 prostate. Further, the growth was -98.3% (active) with SK-MEL-5 melanoma; -95.3% (active) in the assay with UACC-62 melanoma; -35.3% (active) with LOX IMVI melanoma; -37% (active) in the assay on SK-MEL-28 melanoma; 26.9% with SK-MEL-2 melanoma; 72.6% in the assay on EKVX NSCLC. The growth with SN12C renal was -32.2% (active); in the assay with UO-31 renal it was 48.4%; in the assay with TK-10 renal, 83.6%; in the assay with ACHN renal it was 59%; in the assay with CAKI-1 renal it was 55.8%; in the assay on A498 renal, 80.8%. Also, the growth in the assay with CCRF-CEM leukemia is 76.7%; with MOLT-4 leukemia, 52.6%.

As to `CCOC(=O)C1=C(C)NC(C)=C(C(=O)OCC)C1`, the growth is 108% and 90.8% in the assay on HCT-15 colon; 101% and 102% with HT29 colon; 83.1% and 76.6% in the assay on SNB-75 CNS; 99.5% in the assay with SNB-19 CNS; 104% and 91.2% in the assay with U251 CNS; 82.4% and 104% in the assay on PC-3 prostate. The growth in the assay on SK-MEL-5 melanoma was 101% and 103%; in the assay on UACC-62 melanoma, 94.4% and 102%; with LOX IMVI melanoma it was 98.4% and 102%; with SK-MEL-28 melanoma it was 105% and 101%; with SK-MEL-2 melanoma, 109% and 110%; in the assay on EKVX NSCLC, 109%. The growth was 94.7% and 109% in the assay with SN12C renal; 98.9% and 90.4% with UO-31 renal; 107% and 101% with TK-10 renal; 109% and 105% in the assay with ACHN renal; 113% and 97.6% in the assay with CAKI-1 renal; 112% in the assay with A498 renal. The growth in the assay on CCRF-CEM leukemia was 86.9% and 56%; in the assay with MOLT-4 leukemia it was 134% and 101%.
